Test results from the supplement of paper PMC6555819.

Legend:
Experiment in all cases: PBM binding z-score (relative to random genomic background probes); higher = stronger binding; sequences stand for … in GC…GCGATTGACAGCGTAGAATGAAGG
[1] = test system: FXR:RXRa (NR concentration 270 nM, RXRa partner concentration 90 nM)
Procedure, shortened: (§1)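 Regression normalization was applied to scanned fluorescence from custom Agilent 4×180K protein-binding microarrays. Before scanning, arrays were incubated 1 h with ligand-free nuclear receptor dimers, and binding was detected with antibodies against each partner (one per run). Binding z-scores use the random background probes as reference.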

[2] = test system: LXRa:RXRa (NR concentration 270 nM, RXRa partner concentration 90 nM)
Procedure, shortened: as §1

[3] = test system: LXRa homodimer (NR concentration 270 nM)
Procedure, shortened: as §1

[4] = test system: LXRb:RXRa (NR concentration 270 nM, RXRa partner concentration 90 nM)
Procedure, shortened: as §1

[5] = test system: LXRb homodimer (NR concentration 270 nM)
Procedure, shortened: as §1

[6] = test system: PPARg:RXRa (NR concentration 180 nM, RXRa partner concentration 90 nM)
Procedure, shortened: as §1

[7] = test system: PPARg:RXRa 270nM:90nM, anti-RXR (NR concentration 270 nM, RXRa partner concentration 90 nM)
Procedure, shortened: as §1

[8] = test system: PPARg:RXRa 30nM:10nM, anti-RXR (NR concentration 30 nM, RXRa partner concentration 10 nM)
Procedure, shortened: as §1

[9] = test system: PPARg:RXRa 90nM:30nM, anti-RXR (NR concentration 90 nM, RXRa partner concentration 30 nM)
Procedure, shortened: as §1

Sequence | PBM binding z-score [1] | PBM binding z-score [2] | PBM binding z-score [3] | PBM binding z-score [4] | PBM binding z-score [5] | PBM binding z-score [6] | PBM binding z-score [7] | PBM binding z-score [8] | PBM binding z-score [9]
CCCGCTAGGTCATGGTCAGCTAATCTACAGTATG | 3.68 | 2.72 | 0.611 | 2 | -0.348 | 2.43 | 2.82 | 0.967 | 1.94
ATATGTAGGTTCCATCCGGGTCATTCAGGCTATG | 1.31 | 1.3 | 0.192 | 1.88 | 0.514 | 2.33 | 2.26 | 0.557 | 1.74
CCTACTGGGCCAAGGTCTTTGATCAGTCAAAGCA | -0.503 | -0.304 | -0.544 | -0.54 | -0.812 | 0.806 | 1.32 | 0.0343 | 0.749
ATATGTAGGTTACATCCGGGTCTTTCAGGCTATG | 0.415 | 2.91 | 0.384 | 1.23 | 0.526 | 4.92 | 4.07 | 1.55 | 3.34
CCTAGTAGGTTATGGGGCATTCAGGCAACGGTGA | 0.561 | 0.515 | -0.0293 | 0.689 | -0.176 | 5.47 | 5.67 | 4.4 | 6.07
TCTCGGAGGACACGAAAGGTCTGAGCTCGACATC | 0.119 | -0.119 | -0.569 | -0.279 | -0.889 | 0.108 | 1.01 | 1.92 | 1.49
TAGCCTAGGTCATTCAGGGGCCAGTATGGAAAGC | 4.71 | 3.88 | 0.839 | 2.81 | 1.22 | 2.1 | 2.25 | 0.204 | 1.74
CCGACTTGGGCAAAGGTTACCATACTCAGTACGA | 0.847 | 1.32 | 0.214 | 1.68 | -0.6 | 6.45 | 6.29 | 5.67 | 7.54
CAAACTAGGTCACCGGAAGGTCATAGTCCGCATG | 6.02 | 5.59 | 4.48 | 4.88 | 0.927 | 9.71 | 7.81 | 6.11 | 7.67
CATACAGGGTAAGCTAGGCCAGAGTAGGGACGGC | 0.167 | 0.793 | -0.335 | -0.589 | -0.153 | 0.575 | -0.433 | -0.335 | -0.43
CGTCCAACGTCAGCAGGTCAGTGAAAGCGACGTG | -0.27 | -0.136 | -0.366 | -0.0519 | -0.788 | -0.188 | -0.476 | -0.755 | -0.842
CAAACTAGGTCAAAGGTCAAAATCGAGCCAACCA | 8.54 | 7.06 | 4.95 | 7.22 | 3.3 | 13.4 | 11.8 | 13.7 | 14.5
TAGCCTAGGTCATGCGGGCCAGTATAGTGTCGGC | 3.95 | 3.16 | 0.141 | 1.55 | -0.409 | 1.98 | 2.32 | -0.028 | 1.01
ACTAGTTGGTCAGCTGAGGTCACACTCAATTCGG | 3.79 | 3.19 | 2.29 | 3.64 | 0.527 | 1.23 | 1.94 | 0.159 | 1.26
CCTGCTAGGTCAATGGTCAGCTAAAGCAGCTCGC | 3.01 | 2.21 | -0.22 | 1.4 | -0.359 | 4.36 | 5.49 | 3.2 | 5.15
CCTTACGGGTCTCTCCAGGTTATAGCATCGGAGT | 0.0576 | 2.63 | 0.136 | 0.0193 | -0.526 | -0.0815 | -0.225 | -0.385 | -0.47
AGTCAAAGTTCAGGACGAGGTAATGTAAAGCACG | 4.1 | 3.43 | 1.28 | 1.77 | 0.372 | 4.31 | 4.68 | 2.03 | 4.01
TCTAGTTGGTCAAAGGTCTCACACTCGAAATGCG | 1.27 | 1.49 | 0.269 | 1.57 | 0.449 | 7.81 | 7.33 | 6.65 | 8.53
GATTACGGGTCAAAGGTTATAGCATGAATAGAAT | 7.94 | 6.17 | 1.25 | 6.01 | 0.564 | 11.8 | 9.6 | 10.5 | 11.3
GCTAGTTGGTCAGTAAATGGTCACACACCGGTCG | 0.041 | -0.126 | -0.00637 | -0.244 | -0.204 | 0.366 | -0.00235 | -0.52 | -0.282
CCTACTGGGGCAAAGGTCATTGATTCCAATGCTC | 4.69 | 5.21 | 2.93 | 4.78 | 0.406 | 12 | 10 | 9.73 | 11.1
TCATATAGGTAATAGGTGAAAGTCGGTGTGGTAA | 1.15 | 1.11 | 0.316 | 1.18 | 0.0131 | 6.6 | 6.84 | 6.19 | 7.27
CCTAGCAGGCCACGGTCACTCAAGCATTTCGCTT | 0.26 | 0.128 | -0.0188 | 0.0634 | -0.369 | 0.0164 | 0.322 | -0.777 | -0.122
CAAACTAGGTCAAAGGTCAAAGCCGAGCCAACCA | 8.47 | 7.19 | 5.21 | 7.3 | 2.55 | 13.1 | 11.3 | 13.6 | 13
ACTTACGGGTCAACGGGGTTATAGCACGCGTATA | 6.95 | 4.81 | 0.682 | 5 | 0.93 | 6.4 | 5.83 | 2.51 | 4.14
AGCTCTAGGTAAAAGTTCAGTGAATCCCGAGGAT | 0.542 | 0.948 | 0.969 | 0.702 | -0.253 | 7.73 | 7.47 | 6.13 | 7.9
